Our source for the inhibition values is PubChem BioAssay AID2132 (NMMLSC, 2009).

What is called inhibition is the drop in the measured response relative to a control, in per cent.

A number with no mark means an inactive call. Calls of active or inactive are those of the source.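 How the source made its calls: active means inhibition above 20%; inactive means the rest.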 Peptide text beside a SMILES is read from it. * marks the point of attachment. Cbz = O=C(OCc1ccccc1)*

The nature of this experiment: inhibition of 26S proteasome fluorogenic peptide cleavage, counter-screen for 26S proteasome disassembly project, biochemical, fluorogenic peptides, secondary (AID 2132). The following applies: yeast 26S proteasome, fluorogenic peptide cleavage rate; with Ac-nLPnLD-amc; at 100 µM; stronger effect = higher value. On the technique in general: Counterscreens check selectivity or assay interference.

Turning to `CC(C)C[C@@H](C=O)NC(=O)[C@H](CC(C)C)NC(=O)[C@H](CC(C)C)NC(=O)OCc1ccccc1` (Cbz-Leu-Leu-Leu-aldehyde), the inhibition was 27% (active).

As to `CC(=O)N1C(=O)C(=C2C=C(C)OC(C)=C2)c2ccccc21`, the inhibition is 20%.
